“And” between values parts separate entries of the source, which are not always exact repeats. Equal entries are not always repeated.

The target of the first experiment is Cyclin-dependent kinase 1 (Homo sapiens) (UniProt P06493). The conditions noted are these: at 1 µM.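 Further: mean percent inhibition of the CDK1/cyclin B complex.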
Cyclin-dependent kinase 1 (Homo sapiens), sequence (P06493 whole entry, looked up): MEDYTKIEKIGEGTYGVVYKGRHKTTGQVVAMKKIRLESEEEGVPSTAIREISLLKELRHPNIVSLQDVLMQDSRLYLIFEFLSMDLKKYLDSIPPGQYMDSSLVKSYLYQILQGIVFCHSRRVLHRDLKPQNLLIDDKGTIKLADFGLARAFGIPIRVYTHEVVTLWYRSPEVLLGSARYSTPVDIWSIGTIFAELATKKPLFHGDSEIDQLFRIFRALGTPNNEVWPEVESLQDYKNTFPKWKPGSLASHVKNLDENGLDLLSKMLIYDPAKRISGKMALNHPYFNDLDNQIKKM
Consider `Cc1cc(O)cc(C)c1/C=C/c1cncc(C(N)=O)c1`, for which the inhibition worked out at 1.3%.
For the compound `CC1=C(C(=O)Nc2ccc3[nH]ncc3c2)C(c2ccc(F)cc2)N=C(c2ccc(C(F)(F)F)nc2)N1` (configuration not stated), the inhibition came to 0.48%.
With `COc1c(C(N)=O)cc(-c2ccc(Cl)cc2)cc1-c1ccc(S(N)(=O)=O)cc1`, the inhibition was -0.03%.
Turning to `Cc1cc(O)cc(C)c1/C=C/c1cncc(C(=O)OC(C)(C)C)c1`, the inhibition is 3.26%.
For the compound `COc1ccc(Nc2ncc(-c3ccccc3)o2)cc1OC`, the inhibition stood at 29.9%.
Same read-out and setting: for `Fc1ccc(Nc2nccc(-c3c(-c4ccc(C(F)(F)F)cc4)nn4ncccc34)n2)cc1F` the value was 0.76%.
With `O=C(O[C@H]1CN[C@H](C#Cc2cc3ncnc(Nc4ccc(OCc5cccc(F)c5)c(Cl)c4)c3s2)C1)N1CCOCC1`, the inhibition amounted to 1.18%.
On the same count and under the same terms, in the case of `COc1ccc2ncn(-c3cc(O[C@H](C)c4ccccc4C(F)(F)F)c(C(N)=O)s3)c2c1` it was 3.45%; in that of `CNC(=O)c1ncccc1Nc1nc(Nc2cc3c(cc2OC)CCCN3C(=O)CN(C)C)nc2[nH]ccc12`, 5.38%; in that of `COc1ccccc1-c1cc(/C=C2\C(=O)Nc3ncc(Br)cc32)cc(Br)c1O`, 5.31%.
Consider `c1cnn2ncc(-c3ccnc(NCCCN4CCOCC4)n3)c2c1`, for which the inhibition stood at 13.9%.
Consider `CCCNc1cccc(-n2ncc3c(N/N=C/c4ccncc4)ncnc32)c1`, for which the inhibition was found to be 22.5%.
With `OCCCNc1nccc(-c2c(-c3ccc(F)cc3)nn3cc(C(F)(F)F)ccc23)n1`, the inhibition was 2.59%.
Same read-out and setting: in the case of `CS(=O)(=O)Nc1ccc(-c2ccc3c(NC(=O)C4CC4)n[nH]c3c2)cc1` it was 3.65%; in that of `CN1CCC(C(=O)Nc2n[nH]c3nc(-c4ccc(O)cc4)c(Br)cc23)CC1`, 43.7% and 42.6%.
Consider `CS(=O)(=O)Nc1ccc(-c2cc(-c3ccccc3)cc(C(N)=O)c2N)cc1`, for which the inhibition was -0.25%.
Regarding `COc1cccc(Nc2nccc(-c3cnn4ncccc34)n2)c1`, the inhibition was 79.2%.
Consider `CS(=O)(=O)CCNCc1ccc(-c2ccc3ncnc(Nc4ccc(OCc5ccccc5)cc4)c3c2)o1`, for which the inhibition was -4.99%.
Still for that read-out and setting: in the case of `CC(C)c1ccc(-c2cc(-c3c[nH]nc3-c3ccccn3)ccn2)cc1` it was 2.01%; in that of `FC(F)(F)CNc1nccc(-c2cnn3ncccc23)n1`, 29.1%; in that of `Cc1nnc(-c2cccc(-c3ccc(C(=O)NCC4CC4)cc3)c2)o1`, 2.72%.
In the case of `COc1ccc(-c2nn3ncccc3c2-c2ccnc(Nc3ccc(F)c(F)c3)n2)cc1`, the inhibition came out at 2.75%.
For the compound `O=C(Nc1n[nH]c2nnc(-c3cccnc3)cc12)C1CC1`, the inhibition was 72.5%.
Regarding `NS(=O)(=O)c1ccc(N/N=C2\C(=O)Nc3cccc(CCc4ccncc4)c32)cc1`, the inhibition came out at 21.9%.
Regarding `CNC(=O)c1cncc(/C=C/c2ccccc2C)c1`, the inhibition worked out at 7.81%.
Consider `NS(=O)(=O)c1ccc(N/N=C2\C(=O)Nc3ccc(C(=O)NCc4ccncc4)cc32)cc1`, for which the inhibition worked out at 71.3%.
With `CCS(=O)(=O)c1ccc(OC)c(Nc2ncc(-c3cccc(F)c3)o2)c1`, the inhibition is 0.96%.
As to `COc1cccc(-n2ncc3c(N/N=C/c4ccc(C(=O)NCCN(C)C)cc4)ncnc32)c1`, the inhibition came to 77.2%.
In the case of `COC(=O)Nc1nc2ccc(Oc3ccc(NC(=O)Nc4cc(C(F)(F)F)ccc4F)cc3)cc2s1`, the inhibition came out at 3.26%.
As to `Cn1c(-c2nonc2N)nc2cnccc21`, the inhibition is 4.4%.
Take `CCN1CCC(C(=O)Nc2n[nH]c3nnc(-c4cccc(F)c4F)cc23)CC1`: the inhibition worked out at 22.6%.

The target in the next experiment is Cyclin-dependent kinase 2 (Homo sapiens) (UniProt P24941). The conditions noted are these: at 0.1 µM.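 Further: mean inhibition of CDK2 bound to cyclin A, from the GSK PKIS kinase inhibitor set screen.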
As for `Cc1cc(O)cc(C)c1/C=C/c1cncc(C(N)=O)c1`, the inhibition was 1.56%.
In the case of `CC1=C(C(=O)Nc2ccc3[nH]ncc3c2)C(c2ccc(F)cc2)N=C(c2ccc(C(F)(F)F)nc2)N1` (configuration not stated), the inhibition worked out at 2.22%.
Still for that read-out and setting: in the case of `COc1c(C(N)=O)cc(-c2ccc(Cl)cc2)cc1-c1ccc(S(N)(=O)=O)cc1` it was 3.12%.
Take `Cc1cc(O)cc(C)c1/C=C/c1cncc(C(=O)OC(C)(C)C)c1`: the inhibition turned out to be 1.03%.
Same read-out and setting: for `COc1ccc(Nc2ncc(-c3ccccc3)o2)cc1OC` the value was 8.91%.
Turning to `Fc1ccc(Nc2nccc(-c3c(-c4ccc(C(F)(F)F)cc4)nn4ncccc34)n2)cc1F`, the inhibition was determined as 1.15%.
Still for that read-out and setting: for `O=C(O[C@H]1CN[C@H](C#Cc2cc3ncnc(Nc4ccc(OCc5cccc(F)c5)c(Cl)c4)c3s2)C1)N1CCOCC1` the value was 1.57%; for `COc1ccc2ncn(-c3cc(O[C@H](C)c4ccccc4C(F)(F)F)c(C(N)=O)s3)c2c1`, 1.04%.
On the same count and under the same terms, in the case of `CNC(=O)c1ncccc1Nc1nc(Nc2cc3c(cc2OC)CCCN3C(=O)CN(C)C)nc2[nH]ccc12` it was 2.38%.
Still for that read-out and setting: in the case of `COc1ccccc1-c1cc(/C=C2\C(=O)Nc3ncc(Br)cc32)cc(Br)c1O` it was 2.84%; in that of `c1cnn2ncc(-c3ccnc(NCCCN4CCOCC4)n3)c2c1`, 1.1%.
On to `CCCNc1cccc(-n2ncc3c(N/N=C/c4ccncc4)ncnc32)c1`, for which the inhibition amounted to 7.1%.
On to `OCCCNc1nccc(-c2c(-c3ccc(F)cc3)nn3cc(C(F)(F)F)ccc23)n1`, for which the inhibition worked out at 0.91%.
Still for that read-out and setting: for `CS(=O)(=O)Nc1ccc(-c2ccc3c(NC(=O)C4CC4)n[nH]c3c2)cc1` the value was 2.2%; for `CN1CCC(C(=O)Nc2n[nH]c3nc(-c4ccc(O)cc4)c(Br)cc23)CC1`, 16.2% and 18.6%; for `CS(=O)(=O)Nc1ccc(-c2cc(-c3ccccc3)cc(C(N)=O)c2N)cc1`, 0.21%.
Consider `COc1cccc(Nc2nccc(-c3cnn4ncccc34)n2)c1`, for which the inhibition worked out at 72.8%.
Still for that read-out and setting: in the case of `CS(=O)(=O)CCNCc1ccc(-c2ccc3ncnc(Nc4ccc(OCc5ccccc5)cc4)c3c2)o1` it was 1.6%; in that of `CC(C)c1ccc(-c2cc(-c3c[nH]nc3-c3ccccn3)ccn2)cc1`, 1.87%; in that of `FC(F)(F)CNc1nccc(-c2cnn3ncccc23)n1`, 1.79%.
As for `Cc1nnc(-c2cccc(-c3ccc(C(=O)NCC4CC4)cc3)c2)o1`, the inhibition stood at 2.01%.
For `COc1ccc(-c2nn3ncccc3c2-c2ccnc(Nc3ccc(F)c(F)c3)n2)cc1`, the inhibition worked out at 0.74%.
On the same count and under the same terms, in the case of `O=C(Nc1n[nH]c2nnc(-c3cccnc3)cc12)C1CC1` it was 65.5%; in that of `NS(=O)(=O)c1ccc(N/N=C2\C(=O)Nc3cccc(CCc4ccncc4)c32)cc1`, 51.4%.
With `CNC(=O)c1cncc(/C=C/c2ccccc2C)c1`, the inhibition was found to be 1.87%.
Still for that read-out and setting: in the case of `NS(=O)(=O)c1ccc(N/N=C2\C(=O)Nc3ccc(C(=O)NCc4ccncc4)cc32)cc1` it was 84.9%; in that of `CCS(=O)(=O)c1ccc(OC)c(Nc2ncc(-c3cccc(F)c3)o2)c1`, 3.74%; in that of `COc1cccc(-n2ncc3c(N/N=C/c4ccc(C(=O)NCCN(C)C)cc4)ncnc32)c1`, 36.1%.
Consider `COC(=O)Nc1nc2ccc(Oc3ccc(NC(=O)Nc4cc(C(F)(F)F)ccc4F)cc3)cc2s1`, for which the inhibition came out at 1.75%.
`Cn1c(-c2nonc2N)nc2cnccc21`: the inhibition turned out to be 2.01%.
As to `CCN1CCC(C(=O)Nc2n[nH]c3nnc(-c4cccc(F)c4F)cc23)CC1`, the inhibition is 3.86%.

As usually defined, the inhibition is the relative decrease from the control value, in per cent.

Source of the values: ChEMBL document CHEMBL1961873, “Compounds: GSK PKIS; Assays: Nanosyn kinase panel” (2012).
